# Measurements from ChEMBL document CHEMBL3988442, “University of Dundee, Small-Polar-MMV Screening Library” (2021).
# Screen size: about 48,000 compounds; about 13,000 (27%) showed an effect of 50% or more. Some of the results follow.
# Tested on: Wolbachia pipientis
# Test: Anti-Wolbachia Cell-Based Screen
# Assay type: functional
# Parameters: scale not given: in the data most compounds retested in dose-response had high values
# Conditions: 5 µM
row,Compound,Percent Effect
1,c1ccc2oc(N3CCCCC3Cn3cncn3)nc2c1 (stereo not given),-11.74%
2,CSCc1nc(CNC(=O)C2CCCN(CC(N)=O)C2)cs1 (stereo not given),-6.144%
3,Cc1cccc(C)c1C(=O)N1C[C@@H](CN2CCOCC2)[C@@H](CO)C1,-12.05%
4,CN1Cc2nc[nH]c2C[C@H]1C(=O)NC1CCCCC1,0.3029%
5,O=C(c1cc(-n2cccn2)ccn1)N1CCOc2ccncc21,-0.9385%
6,CC(C)c1noc(C(C)S(=O)(=O)Cc2nc(C3CC3)no2)n1 (stereo not given),8.57%
7,COCCNC(=O)CN(C)Cc1ccc(F)cc1Cl,14.02%
8,Cc1cc2n(n1)CC(CNC1CCN(c3ccccn3)CC1)CN2 (stereo not given),4.836%
9,Cc1c(F)cccc1S(=O)(=O)NCC(C)(C)CC(C)O (stereo not given),-11.41%
10,O=C(CN1CCOCC1CC(=O)c1ccco1)NCc1ccccn1 (stereo not given),-22.29%
11,CC(C)N(Cc1ccccc1)C(=O)NCCNC(=O)c1cccnc1,-12.62%
12,O=C1NCCCc2[nH]c(Cc3cccc(F)c3)nc21,-0.783%
13,CCN(Cc1noc(CC(C)C)n1)Cc1ccccc1Cl,16.12%
14,CN(C)Cc1ccnc(C2CN(Cc3nccs3)CCO2)n1 (stereo not given),100.5%
15,CSc1nnc(C2CCN(C(=O)N3CCCC3)CC2)n1C,86.99%
16,CCc1ccc2occ(CC(=O)N3CCC4(CCCN(C)C4=O)C3)c2c1 (stereo not given),-37.19%
17,Cc1ccc(F)c(OC2(C(=O)O)CCN(C(=O)c3ccncc3)CC2)c1,12.09%
18,CSc1nccc(N2C[C@@H](CN3CCCCC3)[C@@H](CO)C2)n1,104.9%
19,COCC1CN(Cc2ccc(C)o2)Cc2nnn(CC3CC3)c21.O=C(O)C(F)(F)F (stereo not given),-2.139%
20,CC(=O)N1CCN(Cc2ccc(F)c(C(F)(F)F)c2)CC(O)C1 (stereo not given),-17.39%
21,O=C(c1ccc2[nH]nnc2c1)N1CCC(Nc2cccnn2)CC1,101.2%
22,CCn1nccc1CN(C)C(=O)Cn1nc(C)cc1C,69.47%

row,Compound,Percent Effect
1,Cn1cc(NC(=O)N2CCC(NS(C)(=O)=O)CC2)ccc1=O,-4.185%
2,Cc1ccc(C)c(C(=O)CN2C(=O)c3ccccc3CS2(=O)=O)c1,-17.22%
3,CC(NC(=O)N(C)CCCOc1ccc(F)cc1)c1nncn1C (stereo not given),8.721%
4,COc1ccccc1-c1ncc(CN2C[C@@H](N(C)C)[C@H](C(C)C)C2)s1,-33.52%
5,CCc1nnc(CN(C)c2nc(C3CCCC3)nc3c2cnn3C)o1,-12.86%
6,Nc1nc2c(c(N3CCCC(OCc4ccccn4)C3)n1)CCNCC2 (stereo not given),94.61%
7,N[C@H]1CN(C(=O)c2ccc(CO)cc2)C[C@@H]1C1CC1,-11.41%
8,CCNC(=O)NC(=O)CNC(C)(C)c1ccc2c(c1)OCO2,117.5%
9,Cc1cc(C(=O)N2CCN(Cc3ccco3)C(CCO)C2)cc(=O)[nH]1 (stereo not given),-4.439%
10,O=C(O)CCN(Cc1ccc(F)c(F)c1)C(=O)C1CC1,170.7%
11,Cn1cccc(NC(=O)COc2ccc(Br)cc2)c1=O,-13.39%
12,COc1cc(CNC(=O)Nc2nnc(C3CC3)s2)ccc1O,-2.048%
13,Cc1nnc(NCC(c2cccs2)N2CCCC2)c(C#N)c1C (stereo not given),15.53%
14,COC1CCCN(CCCc2cn[nH]c2)C1 (stereo not given),-27.42%
15,CN(C)C(=O)c1cn[nH]c1C1CCCN1Cc1cncn1C (stereo not given),96.91%
16,Cl.FC(F)CNc1cnc(C2CCCN2)cn1 (stereo not given),111.3%
17,CCc1ccc(C2CC(=O)Nc3c2c(=O)n(C)c2ncnn32)cc1 (stereo not given),109.5%
18,Cn1cc(CN2C[C@@H]3CN(Cc4ccoc4)CCO[C@@H]3C2)cn1.O=C(O)C(F)(F)F.O=C(O)C(F)(F)F,1.152%
19,O=C(c1cnnn1-c1ccccc1)N1CCCC(c2ccn[nH]2)C1 (stereo not given),106%
20,Cn1cc(CN2CCc3ncnc(N4CCCC4)c3CC2)cn1,6.266%
21,Cn1cnc(S(=O)(=O)NCC(C)(O)c2ccc3c(c2)OCO3)c1 (stereo not given),-0.9964%
22,CCCn1ncc(C(=O)N(CCOC)Cc2c(C)nn(CC)c2C)c1C,-10.36%

row,Compound,Percent Effect
1,COc1ccc(-c2csc(N)c2C#N)cc1OC,-8.208%
2,Cc1cc(C)cc(S(=O)(=O)NCC2CNCCOC2)c1 (stereo not given),5.985%
3,Cc1cccc(C(=O)N2CCCCC2c2nc(C)cs2)n1 (stereo not given),80.1%
4,Cc1cnc(CNc2ncc(C)c(-c3cnn(C)c3)n2)cn1,99.76%
5,CCOc1ccc(NC(=O)Nc2cnc(N3CCOCC3)nc2)cc1,2.27%
6,N#CCCCOc1cccc(CN2CCCC2c2ccc[nH]2)c1 (stereo not given),-9.513%
7,Cc1ccc2oc(C(=O)N3CCC(C(=O)N4CCCC4)CC3)cc2n1,-8.823%
8,O=C(c1ccc2cc[nH]c2c1)N1CCC(Nc2cccnn2)CC1,107.6%
9,CC(C#N)CN(C)Cc1cc(Cl)cc2cccnc12 (stereo not given),-4.416%
10,O=c1[nH]c(CN2CCN(CC(F)(F)F)CC2)nc2ccccc12,-9.937%
11,OCCN1CCN(Cc2cnc3c(-c4ccccc4)cnn3c2)CC1,-3.434%
12,O=S(=O)(c1cccs1)N1CCN2C[C@H](OCC3CC3)C[C@H]2C1,12.99%
13,O=C(Cc1ccccn1)N1CCc2nc(-c3cnccn3)nc(O)c2C1,-13.11%
14,CCOc1ccc(CNCCCn2ccnc2)cc1Cl.Cl.Cl,1.454%
15,Cn1ccc(C(=O)N2CCC3(CCC(=O)N(C4CCCC4)C3)CC2)n1,5.203%
16,CCC(C(=O)N(Cc1ccccc1OC)C1CC1)n1cccn1 (stereo not given),-4.851%
17,CCOc1ccc(NC(=O)c2ccc(C#N)cc2C)cc1CO,-12.77%
18,Cc1ccc2c(ccn2CCC(=O)O)c1,-5.722%
19,COc1ccc(NC(=O)CCC(C)C)c(N2CCN(C(C)=O)CC2)n1,-1.669%
20,CCOC(=O)N1CCN(C(=O)c2sc(-c3ccccc3F)nc2C)CC1,4.725%
21,COCCCNc1nc(CNC(=O)C2CCC2)cc(-c2ccco2)n1,103.2%
22,O=C(C1=CCCC1)N1CCC[C@]2(C[C@@H](Oc3ncccc3F)CO2)C1.O=C(O)C(F)(F)F,-5.101%

row,Compound,Percent Effect
1,CS(=O)(=O)NCc1ccc2c(c1)CCC2,-9.378%
2,CCC(C)N(Cc1ccncc1)Cc1cccc(Cn2cccn2)c1 (stereo not given),-14.79%
3,O=C(CCC1CCN(C(=O)c2csnn2)CC1)NCc1cccc(Cl)c1,-4.206%
4,O=C1CO[C@H]2CN(Cc3ccc(C(F)(F)F)cc3)C[C@H]2N1,-16.85%
5,COCC1CN(c2ccc3c(Cl)ccnc3c2F)CCO1 (stereo not given),-23.97%
6,Cc1ncc2c(n1)CN(Cc1nc(-c3cccs3)no1)CC2,104.1%
7,Cl.Cn1cnc2c(-c3ccccc3)nc(C3CCNCC3)cc21,-35.46%
8,N#CC(Sc1nnnn1C1CCOCC1)C1CCCCC1 (stereo not given),11.61%
9,O=C(Nc1ccc2ncsc2c1)N1CCCN([C@H]2COC[C@@H]2O)CC1,-6.319%
10,Cc1nnc(NCCc2nc3ccc(F)cc3n2C)c(C#N)c1C,-11.69%
11,CCOc1cccc(C(=O)N2CCCn3nc(CCC(=O)O)cc3C2)c1,-15.16%
12,CC(=O)N1CCN(Cc2coc(-c3cccc(F)c3)n2)CC1,97.72%
13,COc1cccc(CCC2CCCN(C(=O)C3=NN(C)C(=O)CC3)C2)c1 (stereo not given),3.443%
14,Cn1cccc1CN1CCC2(CC1)CN(c1ccccc1)C(=O)CO2.O=C(O)C(F)(F)F,80.65%
15,O=C(NC1CC(=O)N(C2CC2)C1)c1ccc(Cl)s1 (stereo not given),-7.498%
16,CC(=O)Nc1cc(Br)cnc1OCC(F)(F)F,-6.07%
17,Cc1cc(C)n(C2CCCN(C(=O)CCCc3ccccn3)C2)n1 (stereo not given),93.32%
18,OCCOc1ccc(NCc2cccnc2)cn1,7.993%
19,Cc1cc(C2CCCN(CCCNS(C)(=O)=O)C2)n[nH]1 (stereo not given),-11.22%
20,CCC(C)N(Cc1ccsc1)C(=O)c1ccc(CO)cc1 (stereo not given),113.9%
21,CCN(CC1CCOC1)C(=O)CCc1nc(C(C)(C)C)no1 (stereo not given),-1.689%
22,O=C(c1ccc[nH]1)N1CCc2nnc(Cn3cccc3)n2CC1,104.6%

row,Compound,Percent Effect
1,Cc1ccc(CC(=O)N2CSCC2C(=O)N(C)Cc2ccco2)o1 (stereo not given),8.524%
2,CNC(=O)C(NC(=O)CCc1cccc(OC2CCCC2)c1)C(C)C (stereo not given),-3.816%
3,O=C1CO[C@H]2CN(S(=O)(=O)c3ccccc3)C[C@H]2N1CC1CCCCC1,-1.242%
4,CN(C)C(CNCc1nc(-c2ccsc2)no1)c1ccsc1 (stereo not given),7.6%
5,Cc1ncc(CN2CCc3c(nc(-c4ccccn4)[nH]c3=O)C2)n1C,100.8%
6,Cc1ccc(-c2nc(CN(Cc3ccco3)C3CCS(=O)(=O)C3)cs2)o1 (stereo not given),9.055%
7,CN(C)C(C(=O)NCC1(O)CCCCC1)c1cccc(F)c1 (stereo not given),11.81%
8,COCCOC1CCN(C(=O)NCc2coc3ccccc23)CC1,-1.148%
9,CC[C@@H]1N(Cc2cc(OC)cc(OC)c2)CCC[C@]12CCC(=O)N2C,92.68%
10,Cc1ccc(CN2C[C@@H]3COC[C@H](NS(C)(=O)=O)[C@@H]3C2)s1.O=C(O)C(F)(F)F,111.5%
11,COC(C)c1cccc(NCc2ccsc2)c1 (stereo not given),-13.03%
12,COC(=O)c1ccccc1NC(=O)c1c(C)cn(C)c1CC(=O)O,101.4%
13,COc1ccccc1N1CCN(C(=O)CCn2nnnc2C)CC1(C)C,3.802%
14,CN(CCCc1cnn(C)c1)Cc1cc2n(n1)CCCNC2,97.92%
15,COC(=O)NCc1cc2n(n1)CCCN(C(C)=O)C2,17.7%
16,CNC(=O)[C@H]1C[C@@H]2CN(Cc3ccc(OC)cc3)C[C@H]1O2.O=C(O)C(F)(F)F,98.44%
17,Cc1cc(C(=O)Nc2ccc(OC3CCOCC3)c(C)c2)[nH]n1,-9.28%
18,COCCN(C)C[C@@H]1CN(C(=O)c2ccc(C)c(Cl)c2)C[C@@H]1CO,113.4%
19,CCc1nc(C)c(C(=O)N2CCNCC2C(=O)Nc2ccc(C)nc2)o1 (stereo not given),1.705%
20,O=C(CCC1CCCO1)NS(=O)(=O)c1ccc(Cl)cc1 (stereo not given),-0.06204%
21,CCS(=O)(=O)Cc1ccn(-c2cccc(F)c2)n1,-0.3225%
22,CCC(=O)N1CSCC1C(=O)N(C)CCc1ccccc1 (stereo not given),-0.07211%
